Screening data deposited in PubChem BioAssay by several laboratories.
Most compounds without a hit are left out; they make up all but 3% or so of the library.
Peg3 promoter: Peg3 promoter-driven luciferase inhibitors, primary screen, cell-based, HeLa, luciferase luminescence | HeLa PEG-Prom luciferase reporter, overnight | inhibition, % at 20 µM | hit rate 1.7% among 360,000;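 active = inhibition of at least 50% at 20 µM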
EBV LMP1 NFkB: EBV LMP1-driven NF-kappaB luciferase reporter inhibitors, primary screen, cell-based, luminescence, single point; LMP1-induced NF-kappaB luciferase reporter cells; inhibition, % at 12.5 µM; hit rate 0.69% among 350,000; in the data active = inhibition above about 41%; inconclusive = no clear call, values can overlap the other calls;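 note: 0% = neutral control wells and 100% = reference inhibitor control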
KKLEB tox: cytotoxicity in KKLEB CF airway cells, primary screen, cytotoxicity control for CF NF-kB inhibitor project, cell-based, uHTS, fluorescence assay plates | KKLEB CF airway cells viability, ATPlite luminescence, overnight; hits give low values; cells stimulated with P. aeruginosa culture filtrate | activity change (cytotoxicity), % at 5 µM | hit rate 0.36% among 360,000 | AID 602141, 2011;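 active = corrected activity change at or below -50% at 5 µM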
CF NFkB block: inhibitors of PAF-induced NF-kB signaling, primary screen, cell-based, GFP fluorescence, uHTS; hit rate 0.86% among 360,000; inhibition, % at 5 µM; KKLEB NF-kB-GFP reporter, GFP fluorescence overnight;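 active = at least 50% inhibition at 5 µM, scaled per plate between neutral and stimulator controls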;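 note: PAF is a Pseudomonas aeruginosa culture filtrate used as stimulus; plate controls were PAF-stimulated DMSO wells for no effect and unstimulated DMSO wells for full effect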
HIF-2a inh: HIF-2a reporter inhibitors, primary screen, luminescence, 786-0 RCC cells | inhibition, % at 18.8 µM | hit rate 0.72% among 360,000 | 786-0 RCC cells HIF-2a reporter, luciferase luminescence, overnight;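 active = inhibition of the luminescence signal of 40% or more relative to plate controls, in a single-dose primary screen at 18.75 µM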
TRPM1 prom inh: inhibitors of MITF-dependent TRPM1 promoter reporter, primary screen, cell-based, SK-MEL-5, single point, luciferase; SK-MEL-5 TRPM1 promoter luciferase, 24 h; inhibition, % at 12.5 µM; hit rate 0.83% among 330,000; AID 488899, 2010;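 active = mean inhibition across replicates of 60% or more, whatever share of single replicates reaches that level; inconclusive = some that reach 60%, reason not given; inactive = mean inhibition across replicates below 60%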
* = called active by the depositor; ? = inconclusive; nt = no result shown.

SMILES	Peg3 promoter	EBV LMP1 NFkB	KKLEB tox	CF NFkB block	HIF-2a inh	TRPM1 prom inh
CCOC(=O)C1=C[C@@H](c2ccccc2)N(S(=O)(=O)c2ccc(C)cc2)[C@H]1c1ccccc1Cl	10.6	nt	8.3	1.0	14.9	nt
CC12CCC3c4ccc(O)c([N+](=O)[O-])c4CCC3C1CCC2=O (configuration not stated)	38.1	-16.3	-7.9	24.5	-13.3	nt
Cc1cccc(C)c1-n1nnnc1C(c1ccnc2ccccc12)N1CCCN(C(=O)OC(C)(C)C)CC1 (configuration not stated)	nt	nt	nt	nt	18.5	nt
COc1cc(/C=C2\SC(=Nc3ccccc3)N(CCc3c[nH]c4ccccc34)C2=O)ccc1OC(C)C(=O)O (configuration not stated)	3.0	-3.1	-17.4	-36.3	1.5	6.3
COC(=O)[C@H]1C[C@H](OC(=O)Nc2c(C)noc2C)[C@@]2(O)CN(S(=O)(=O)c3ccc(C)cc3)CC2[C@H]1C(=O)OC (some centres not stated)	2.5	-5.3	11.2	-2.4	9.2	nt
Cc1ccc(CNC(=O)c2ccc([N+](=O)[O-])o2)cc1	1.9	-33.5	14.1	-9.4	9.3	51.4
O=c1c([N+](=O)[O-])cn(Cc2ccccc2)c(=O)n1Cc1ccccc1	20.8	67.5*	19.2	-24.5	20.9	16.0
CC(=NNC(=S)N1CC2CCC(CC2)C1)c1cnccn1	1.7	65.8*	-10.9	-0.2	-61.0	64.6*
O=[N+]([O-])c1ccc(COc2ccc(CN3CCCC3)cc2)cc1	-195.9	-6.2	-4.9	-19.0	-190.2	-105.6
Cc1cc(C)nc(SC2=CS(=O)(=O)c3ccccc32)n1	33.9	-16.0	-4.4	29.8	-3.7	7.4
Cc1cc(C)cc(S(=O)(=O)c2cn(C)c3cc(N4CCN(C)CC4)c(F)cc3c2=O)c1	99.6*	4.2	-7.0	6.2	0.6	51.4
CCN1C/C(=C\c2cccc([N+](=O)[O-])c2)C(=O)/C(=C/c2cccc([N+](=O)[O-])c2)C1	105.4*	91.2*	-57.3*	93.9*	96.9*	92.5*
CCCCN1CCc2c1nc1ccc(Br)cc1c2N	31.3	1.9	-3.4	-38.9	-75.4	66.2*
Cc1ccc(C(=O)NNC(=O)CCCN2C(=O)/C(=C/c3ccccc3Cl)SC2=S)cc1	49.0	35.5	-9.7	19.8	86.7*	7.0
COc1cc(C2C3=C(COC3=O)OC(C)(C)Oc3cc4c(cc32)OCO4)cc(OC)c1OC (configuration not stated)	-20.8	1.1	-40.3	64.2*	23.4	54.2
CCN(CC)CCCN(C(=O)c1ccco1)c1nc(-c2ccc(Cl)cc2)cs1	64.0*	-21.8	0.2	7.4	12.7	-6.7
S=C(NCCCCN(Cc1ccc(Cl)cc1)c1ccc(Br)cn1)NCCCc1cnc[nH]1	96.1*	nt	-15.8	13.7	-13.7	nt
CSc1cccc(CNC(=O)C2CCC(=O)N(CCc3ccccc3)C2)c1 (configuration not stated)	-94.3	-3.7	-0.2	14.3	-109.4	nt
COc1cc(CNCCc2ccccc2)cc(Cl)c1OCc1ccccc1	89.6*	-12.1	-8.9	14.2	15.7	-0.2
O=C1/C(=C/Nc2ccc3c(c2)OCO3)CCc2ccccc21	9.5	6.7	-53.0*	-18.1	-27.8	15.4
COc1cc(C(=O)NC2CCN(C)CC2)ccc1Nc1ncc2c(n1)N(C1CCCC1)CCC(=O)N2C(C)C	69.4*	-21.3	-15.1	-102.1	-11.5	74.3*
CN(C(=O)c1cccc(NC(=O)Cc2ccc(NC(=O)C3CCCN(C(=O)CCc4ccccc4)C3)cc2)c1)C1CCCC1 (configuration not stated)	39.2	21.1	7.0	13.8	3.2	28.8
COc1ccc(/C=C2\Sc3ccc(C(=O)NCCN4CCCCCC4)cc3N(C)C2=O)cc1	35.8	-8.1	4.1	9.9	3.7	62.9*
COc1ccc(S(=O)(=O)N(C)C[C@H]2Oc3c(NC(=O)CCC(F)(F)F)cccc3C(=O)N([C@H](C)CO)C[C@@H]2C)cc1	-7.2	55.6*	-0.8	-25.4	8.5	9.0
Cc1ccccc1Nc1n[nH]c(=S)s1	-12.2	-4.8	4.8	17.3	-40.4	nt
SMILES	Peg3 promoter	EBV LMP1 NFkB	KKLEB tox	CF NFkB block	HIF-2a inh	TRPM1 prom inh
O=[N+]([O-])/C=C\c1ccc(N2CCOCC2)cc1	14.5	?	-8.3	24.9	54.9*	73.8*
O=C1c2cccc3c(O)ccc(c23)C(=O)N1c1ccc(Cl)cc1	-92.0	60.2*	8.8	-15.3	-6.6	54.9
COC(=O)c1ccc(CN(c2ccccn2)S(=O)(=O)c2ccccc2)cc1	8.2	1.9	-8.4	7.1	6.3	3.0
COC(=O)c1sc(N2C(=O)c3oc4ccccc4c(=O)c3C2c2cccc(O)c2)nc1C (configuration not stated)	52.2*	-1.3	-0.9	0.4	11.3	-23.4
Cn1cnc([N+](=O)[O-])c1S(=O)(=O)Nc1ccccc1	-0.7	4.8	-3.8	33.5	-1.8	8.5
O=C(/C=C/Sc1ccccc1)c1ccccc1	78.6*	-24.1	-28.7	21.1	-53.5	10.8
O=C1OC(c2ccc(O)cc2)(c2ccc(O)cc2)c2ccccc21	19.8	11.2	-15.1	16.7	23.4	-2.8
Cc1nn(-c2ccccc2)c2nc(N)c(C#N)c(-c3ccc(F)cc3)c12	90.8*	9.7	-19.2	26.3	30.2	20.6
CC(NCCCOc1cccc2ccccc12)c1ccccc1 (configuration not stated)	94.0*	1.0	-11.6	28.6	14.4	9.7
O=C1c2cccc3c([N+](=O)[O-])ccc(c23)C(=O)N1CCc1ccccn1	91.5*	6.7	13.3	-11.1	-44.2	19.8
COCCNc1nc(NCc2cccc(OC)c2)c2sc(-c3ccccc3)cc2n1	56.8*	nt	-7.0	1.1	-43.0	nt
CCCCNC(=O)C1(C)CCN1C(=O)Cc1cccc2ccccc12 (configuration not stated)	8.0	nt	10.1	-7.2	8.9	nt
COCCNC(=O)C1(C)CCCN(C(=O)c2ccc(OC)c(OC)c2)C1 (configuration not stated)	-1.3	nt	-4.3	-12.6	7.7	nt
O=C(O)Cn1nncc1-c1ccc(C(F)(F)F)cc1	-3.1	nt	7.8	-43.3	4.8	nt
CC(=O)c1ccccc1OCC(=O)Nc1cccc(S(=O)(=O)N2CCCC2)c1	-2.6	46.2*	-16.6	23.9	-25.6	-23.7
Nc1ccc(O)c2c1C(=O)c1ccccc1C2=O	-75.9	4.9	10.0	-123.3	-28.9	10.6
CN(C)Cc1ccccc1-c1cccc2nccn12	1.6	nt	11.7	-8.8	-0.2	nt
